# Screening results (PubChem)
# In the library only some 11% were active in any assay of this set; here they are far more common.
# PI5P4K alpha inh – qHTS for Inhibitors of phosphatidylinositol 5-phosphate 4-kinase (PI5P4K). PI5P4Kalpha enzyme, ADP-Glo luminescence, 60 min; active compounds read low. Phosphatidylinositol 5-phosphate 4-kinase type-2 alpha (Homo sapiens), P48426. 330,000 tested, 1.2% active. max response, %; active = max response of -50% or lower; inconclusive = between -30% and -50%; inactive = -30% or higher; also: value at the top dose of about 77 µM; % is scaled to controls: 0 for no effect and ±100 for the full control effect
#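 Reactions run in 0.038 M HEPES pH 7.4, 0.28 mM EGTA, 0.1% CHAPS and 5% DMSO, with PI5P4Kalpha, substrate, compound and 5 microM ATP final, one hour at room temperature. Readout is ADP-Glo luminescence.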
# G9a inh – qHTS Assay for Inhibitors of Histone Lysine Methyltransferase G9a; Histone-lysine N-methyltransferase EHMT2 (Homo sapiens), Q96KQ7; G9a H3K9 monomethylation, AlphaScreen, 2 h; Potency, µM (highest dose often 102 µM), for the others: at the top dose activity, negative = inhibition, usual class: inhibitors; 350,000 tested, 8.8% active; AID 504332, 2011; also: potency is read from the fitted curve at half-maximal effect; % is scaled to controls: 0 for no effect and ±100 for the full control effect; nearly all actives have a fitted effect of over 75% in size
#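 AlphaScreen detection with an anti-monomethyl H3K9 antibody quantified product after a 2 h room-temperature reaction containing 500 nM biotinylated H3K9 peptide, 20 µM SAM and 20 nM enzyme, which had been preincubated 15 min with compound.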
# JMJD2A Tudor – qHTS Assay for Inhibitors of JMJD2A-Tudor Domain; 390,000 tested, 4.4% active; AlphaScreen JMJD2A-Tudor / H3K4me3 peptide binding; Potency, µM (doses to about 114 µM), without a hit: top-dose activity change, negative = inhibition, hits mostly inhibitors; also: potency is read from the fitted curve at half-maximal effect; % is scaled to controls: 0 for no effect and ±100 for the full control effect; nearly all actives have a fitted effect of over 50% in size
# Target sequence (O75164 whole entry, looked up, the tested form may be a part): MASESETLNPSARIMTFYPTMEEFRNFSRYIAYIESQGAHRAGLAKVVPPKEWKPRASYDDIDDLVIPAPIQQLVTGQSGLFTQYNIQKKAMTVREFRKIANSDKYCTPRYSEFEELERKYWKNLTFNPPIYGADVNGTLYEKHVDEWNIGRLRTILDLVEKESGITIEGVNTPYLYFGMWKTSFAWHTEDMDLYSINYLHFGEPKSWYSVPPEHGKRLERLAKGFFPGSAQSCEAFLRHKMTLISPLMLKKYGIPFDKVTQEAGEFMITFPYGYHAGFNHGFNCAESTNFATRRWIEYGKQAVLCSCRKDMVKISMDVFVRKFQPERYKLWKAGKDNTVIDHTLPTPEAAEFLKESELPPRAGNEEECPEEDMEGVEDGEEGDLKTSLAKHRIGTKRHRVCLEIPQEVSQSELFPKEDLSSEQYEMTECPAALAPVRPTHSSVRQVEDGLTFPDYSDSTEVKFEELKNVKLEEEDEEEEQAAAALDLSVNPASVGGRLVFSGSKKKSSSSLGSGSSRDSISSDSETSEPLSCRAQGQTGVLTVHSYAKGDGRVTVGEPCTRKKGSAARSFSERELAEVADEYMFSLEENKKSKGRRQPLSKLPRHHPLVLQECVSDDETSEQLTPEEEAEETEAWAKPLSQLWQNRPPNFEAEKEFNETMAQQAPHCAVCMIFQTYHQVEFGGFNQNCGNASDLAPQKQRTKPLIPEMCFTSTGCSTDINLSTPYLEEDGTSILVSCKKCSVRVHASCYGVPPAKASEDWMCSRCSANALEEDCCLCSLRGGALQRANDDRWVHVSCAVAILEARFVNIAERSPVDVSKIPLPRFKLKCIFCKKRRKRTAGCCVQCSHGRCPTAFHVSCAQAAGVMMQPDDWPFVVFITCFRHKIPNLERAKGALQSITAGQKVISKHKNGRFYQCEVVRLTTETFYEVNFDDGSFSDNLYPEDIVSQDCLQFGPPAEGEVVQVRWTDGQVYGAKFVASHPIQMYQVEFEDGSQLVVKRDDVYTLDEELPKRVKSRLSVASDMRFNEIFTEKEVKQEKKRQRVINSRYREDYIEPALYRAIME
# L3MBTL1 inh – qHTS Assay for the Inhibitors of L3MBTL1. Potency, µM (titrated, usually from 57.1 µM), without a hit: at the highest dose activity, negative = inhibition, hits mostly inhibitors. Lethal(3)malignant brain tumor-like protein 1 (Homo sapiens), Q9Y468. AlphaScreen L3MBTL1–H3K9me1 peptide binding. 230,000 tested, 0.66% active. AID 485360, 2010; also: potency is read from the fitted curve at half-maximal effect; % is scaled to controls: 0 for no effect and ±100 for the full control effect; nearly all actives have a fitted effect of over 60% in size
#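 AlphaScreen assay: L3MBTL1 (50 nM final) was preincubated 30 min at room temperature with biotinylated H3(1-15)K9me1 peptide (75 nM final), then 30 min with library compounds; streptavidin donor and nickel chelate acceptor beads (10 ug/mL final) added, 30 min dark.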
# BAZ2B inh – qHTS Assay for Inhibitors of BAZ2B | AlphaScreen BAZ2B-H3K14Ac peptide displacement | Potency, µM (series often up to 114 µM), for inactives: top-dose activity change, negative = inhibition, most hits filed as inhibitors | 360,000 tested, 4.4% active | AID 504333, 2011; also: potency is read from the fitted curve at half-maximal effect; % is scaled to controls: 0 for no effect and ±100 for the full control effect; nearly all actives have a fitted effect of over 60% in size
#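 BAZ2B 50 nM plus b-H3(5-23)K14Ac 50 nM, PBS pH 7.4/0.01% Tween-20, 30 min RT; compound added (max 110 uM), 30 min RT; streptavidin donor/Ni-chelate acceptor beads 10 ug/mL final, 20 min dark; AlphaScreen read.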
# HP1b binding inh – HTS for Inhibitors of HP1-beta Chromodomain Interactions with Methylated Histone Tails. Chromobox protein homolog 1 (Homo sapiens), P83916. AlphaScreen HP1-beta / biotin-H3K9me3 peptide binding. Potency, µM (highest dose often 114 µM), for the others: at the highest dose activity change, negative = inhibition, usual class: inhibitors. 390,000 tested, 0.56% active. AID 540317, 2011; also: potency is read from the fitted curve at half-maximal effect; nearly all actives have a fitted effect of over 70% in size
#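 Compound inhibition of the preformed complex between 50 nM HP1-beta and 50 nM biotinylated H3K9me3 peptide was read by AlphaScreen. Buffer was PBS pH 7.4 with 0.01% Tween-20. Incubations ran 30 min at room temperature, with 10 ug/mL donor/acceptor beads.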
# * = called active by the depositor; ? = inconclusive; . = no result given; [ ] = dose if it differs, or a comment. Unless noted, calls follow the shape of the dose curve; as a rule, active = well fitted inhibition curve with a large enough effect; inconclusive = small, poorly fitted or top-dose-only effect; inactive = no such curve, though single readings can be large or run the other way.
SMILES,PI5P4K alpha inh,G9a inh,JMJD2A Tudor,L3MBTL1 inh,BAZ2B inh,HP1b binding inh
C=C(C)CN(CC)c1nc(N)c2c(N)nc3c(c2c1C#N)CC(=O)N3C12CC3CC(CC(C3)C1)C2,-87*,13%,-22%[57.1 µM],.,-29%,-25%
COc1ccc(NC(=S)NNc2ccc([N+](=O)[O-])cc2S(=O)(=O)Nc2ccc(C)cc2C)cc1,?,10µM*,32µM*,?,25µM*,?
O=C(CCS(=O)(=O)c1ccc(Br)cc1)N1CCN(c2ccccc2)CC1,5,?,-30%,.,?,-23%
Cc1nc(SCC(=O)N(C)Cc2ccco2)c2c(C)c(C)sc2n1,0,50µM*,-28%[57.1 µM],-5%,-26%,24%
COC(=O)C1=C(C)N(c2ccc(C(=O)OC)cc2)C(=O)C1,1,-27%[12.7 µM],-18%,-5%,1%,10%
CCNC(=S)N/N=C(\C)c1ccc2ccccc2c1OC(F)F,-1,45µM*,?,?,?,?
O=C(Nc1ccccc1Cl)c1ccccc1Oc1ccc(C(F)(F)F)cc1[N+](=O)[O-],4,25%[0.501 µM],50µM*,-23%,?,?
COc1ccc(NC(=O)c2c(NC(=O)COc3ccc(Cl)cc3)sc3c2CCCCC3)cc1,.,5%[59 µM],-9%,.,-1%,32%
CCO/C(C)=C1\N=C(c2ccc(Cl)cc2)OC1=O,0,45µM*,-19%,4%,-6%[57.1 µM],34%
Cn1c(C(=O)NCc2ccc(F)cc2)cc2c(=O)n(C)c3ccccc3c21,.,-3%[59 µM],-10%,.,-27%,38%
O=C(CSCc1nc2cccnc2n1C1CCCCC1)NCc1cccc(Br)c1,.,16%[59 µM],-13%,.,-6%,4%[57 µM]
O=C(NCCc1ccc(Cl)cc1)c1cccn1-c1nnc(N2CCCCC2)s1,.,2%[59 µM],-35%,.,-22%,-5%
Cc1ccc(OCc2cn3cccnc3n2)cc1,-5,-2%[59 µM],-8%,10%,89µM*,35%
CN1CCN(C2=NC(=O)/C(=C/c3ccccc3OS(=O)(=O)c3ccccc3)S2)CC1,3,45µM*,-13%,-1%,-14%,-1%
COc1ccccc1-c1nnc(NC(=O)CCS(=O)(=O)c2ccc(F)cc2)o1,1,.,.,.,.,.
COC(=O)c1ccc(N2CCC(c3cc(-c4ccc(OC)cc4)n[nH]3)CC2)c([N+](=O)[O-])c1,.,16µM*,?,-18%,?,-19%
CC(=O)N(Cc1cc(=O)[nH]c2ccccc12)c1ccccc1C,-25,25µM*,?,.,-1%,-3%
CCOC(=O)C1(C)C=C(Nc2ccc(C(N)=O)cc2)C(=O)N1c1ccccc1 (centres undefined),.,2%[59 µM],-3%,.,2%,29%
CCc1ccc(NC(=O)CSc2ccc3nnc(CCNS(=O)(=O)c4ccc(OC)cc4)n3n2)cc1,.,-29%[59 µM],-19%,.,?,-1%
COC(=O)c1ccc(OCC2c3cc(OC)c(OC)cc3CCN2C(=O)c2ccc(F)cc2)cc1 (centres undefined),.,-38%[59 µM],-34%,.,-28%,33%
O=C(NC1CCCC1)c1ccc2nc(-c3ccco3)c(-c3ccco3)nc2c1,-63*,5µM*,28µM*,-27%,?,79µM*
CC(C)NC(=O)C1CCC(Cn2c(=O)c3sccc3n(CC(=O)Nc3ccccc3)c2=O)CC1 (centres undefined),.,6%[59 µM],-4%,.,-6%,65%
Cc1ccc(-n2c(SCC(N)=O)nnc2-c2ccc(S(=O)(=O)N3CCCCC3)cc2)c(C)c1,.,40µM*,?,.,-1%,7%
O=C(O)CN1C(=O)/C(=C/C=C/c2ccccc2)SC1=S,-2,?,-35%,11%,?,-12%
COc1ccc(OC)c(-c2csc(NC(=O)Cc3ccc(OC)c(OC)c3)n2)c1,25,50µM*,?,.,?,-12%
SMILES,PI5P4K alpha inh,G9a inh,JMJD2A Tudor,L3MBTL1 inh,BAZ2B inh,HP1b binding inh
c1ccc(N2CCN(Cc3ccsc3)CC2)nc1,-1,14µM*,3.2µM*,3%,79µM*,?
COc1ccc(CCNC(=O)c2ccc3c(c2)N(Cc2ccc(Cl)cc2)C(=O)c2ccccc2S3)cc1OC,.,3%[59 µM],-23%,.,-24%,-4%
CC(C)C[C@H](NC(=O)c1nc[nH]c1C(=O)NC1CCNCC1)C(=O)OC(C)(C)C,-4,?,?,-4%,79µM*,21%
CCc1ccc(CNC(=O)C(CC)n2nc(C)c3c(C)n(-c4ccccc4)nc3c2=O)cc1 (centres undefined),.,9%[59 µM],-17%,.,14%,47%
CCCOc1ccc(-c2nonc2NC(=O)c2cc(OC)c(OC)c(OC)c2)cc1OCCC,.,-3%[59 µM],0%,.,-21%,48%
C=CCSC1=N/C(=C\c2sccc2C)C(=O)S1,.,.,-16%,-3%,-6%,6%
CCOc1ccccc1NC(=O)N1CCC(NC(=O)c2cccc(C)c2)CC1,-22,32µM*,-32%,0%,13%,4%
N#C/C(=C\c1ccccc1[N+](=O)[O-])c1nc(C2CC2)cs1,-3,20µM*,32µM*,?,28µM*,?
O=c1cc(CN2CCN(Cc3ccccc3)CC2)c2cc(Cl)ccc2o1,3,45µM*,-21%,-1%,7%,35%
COc1cccc(NC(=O)Cn2nnc(C(=O)Nc3ccccc3)c2N)c1,.,-33%,-19%,-3%,-2%,4%
CCOC(=O)c1c(NC(=O)C2c3ccccc3Oc3ccccc32)sc(C)c1CC,.,11%[59 µM],-18%,.,-13%,23%
FC(F)(F)c1ccc2c(c1)C1C=CCC1C(c1ccncc1)N2 (centres undefined),-3,?,?,?,45µM*,-8%
O=C(CSc1ccc(-c2ccccn2)nn1)NCc1ccc(F)cc1,0,-16%,7.9µM*,.,3.2µM*,12%
